Compound activity (PubChem)
KLK7 zymogen act = activators of human kallikrein-7 zymogen. AID 652039. activation, % at 7 µM. purified proKLK7, EDANS-DABCYL substrate fluorescence; 100% is mature enzyme control, 0% vehicle. P49862. 0.9% of 370,000 active;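 active = activation above the mean of all tested compounds plus 3 SD, computed per campaign excluding outliers beyond control limits, cut at about 13% in these data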
Target sequence (P49862 whole entry, looked up): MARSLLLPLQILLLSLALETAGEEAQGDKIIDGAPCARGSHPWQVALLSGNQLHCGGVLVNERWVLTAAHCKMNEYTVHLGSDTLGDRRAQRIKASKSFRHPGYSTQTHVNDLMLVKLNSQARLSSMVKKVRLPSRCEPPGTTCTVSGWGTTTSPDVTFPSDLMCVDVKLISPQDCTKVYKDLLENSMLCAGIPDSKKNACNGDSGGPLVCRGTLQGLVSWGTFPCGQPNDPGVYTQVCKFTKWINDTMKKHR
ADAM10 inh = ADAM10 inhibition, QFRET primary screen. O14672. recombinant ADAM10, EDANS/DABCYL FRET peptide cleavage, 3 h. inhibition, % at 7 µM. 0.62% of 370,000 active;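 active = inhibition above a per-campaign cutoff equal to the mean of compounds falling between control-based bounds plus 3 SD, cut at about 20% in these data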;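 also: 0% = DMSO wells while the 100% control is not disclosed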
FAS-TE inh = inhibitors of human fatty acid synthase thioesterase domain. P49327. recombinant FAS-TE, OMFH fluorogenic substrate, fluorescence endpoint. inhibition, % at 15 µM. 0.67% of 360,000 active. AID 602261;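 active = compounds whose normalised, plate-corrected inhibition of enzyme fluorescence in the single-dose primary screen is 50% or more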;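 also: 0% = DMSO with enzyme and 100% = substrate without enzyme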
GRIN3A LBD mod = NR3A (human) ligand-binding domain modulation. NR3A LBD differential scanning fluorimetry, Tm shift; 0% = protein alone, 100% = glycine-bound protein. Tm shift relative to glycine control, % at 25 µM. 2.5% of 340,000 active. AID 1259313;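 active = melting temperature shift of at least 10% of the positive control shift, at one fixed dose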
ADAM17 inh = inhibits human ADAM17; P78536; recombinant ADAM17, EDANS/DABCYL FRET peptide cleavage; inhibition, % at 6.95 µM; 0.83% of 370,000 active; AID 720648;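 active = inhibition above the mean of compounds lying between control limits plus 3 SD, set per campaign, cut at about 8.5% in these data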;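 also: 0% = DMSO-only wells as the low control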
ADAM10 confirm = human ADAM10 inhibition, confirmation | shares compounds with ADAM10 inh | 1% of 2,100 active | inhibition, % at 6.95 µM | ADAM10 QFRET peptide cleavage, EDANS fluorescence;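 active = inhibition above about 20% chosen separately for each screening run, limit read from the data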;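 also: 0% = DMSO wells and 100% = marimastat wells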
ADAM17 counter = counter-screen for ADAM10 exosite inhibitors: inhibitors of human ADAM17. shares compounds with ADAM10 inh. ADAM17 QFRET peptide cleavage, EDANS fluorescence. 0.5% of 2,100 active. AID 743214. inhibition, % at 6.95 µM;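 active = mean triplicate inhibition above the solvent-only control wells' mean plus 3 SD, cut at about 12% in these data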;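 also: 0% = DMSO wells and 100% = marimastat wells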
ADAM10 counter = ADAM10 inhibition, counter-screen for ADAM17 exosite hits; shares compounds with ADAM17 inh; recombinant ADAM10, EDANS/DABCYL FRET peptide cleavage, 3 h; inhibition, % at 6.95 µM; 47% of 2,900 active; AID 743256;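 active = mean inhibition over the triplicate runs exceeds the activity threshold set in the earlier primary screen, cut at about 20% in these data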;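 also: 0% = DMSO wells and 100% = marimastat wells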
ADAM17 confirm = confirmation of inhibitors of human ADAM17. shares compounds with ADAM17 inh. recombinant ADAM17, EDANS/DABCYL QFRET peptide cleavage. inhibition, % at 6.95 µM. 65% of 2,900 active. AID 743257;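 active = mean inhibition across replicates above the hit cutoff set in the primary screen, cut at about 8.5% in these data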;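 also: 0% = DMSO wells and 100% = marimastat wells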
Active calls of the source: *; · = not tested or not shown. Compounds with a hit are over-represented: about 4.6% of the library has one in this group of screens.

SMILES | KLK7 zymogen act | ADAM10 inh | FAS-TE inh | GRIN3A LBD mod | ADAM17 inh | ADAM10 confirm | ADAM17 counter | ADAM10 counter | ADAM17 confirm
COC(=O)c1ccc(Nc2ncnc3c2cnn3-c2cccc(C)c2)cc1 | -0.1 | -18.4 | 9.1 | -2.3 | -0.9 | · | · | · | ·
CC(C)CN1C(=O)[C@@]2(CC(=O)N(C)C2c2ccccc2)c2cc(-n3cc(CN(C)C)nn3)ccc21 (stereo not given in full) | 0.0 | -12.9 | · | · | 0.4 | · | · | · | ·
O=C(NCCCc1ccccc1)O[C@@H]1CC[C@@]23CCCN2C(=O)CCC[C@H]3C1 | · | 4.6 | · | · | 0.5 | · | · | · | ·
CCOC(=O)C1(Cc2ccccc2)CCN(Cc2ccc(C)cc2)CC1 | 0.2 | 2.9 | · | · | 2.4 | · | · | · | ·
COCCN=c1scc(-c2cc(OC)c(OC)c(OC)c2)n1/N=C/c1c(C)[nH]c2ccccc12 | -0.8 | 25.8* | 10.0 | 2.5 | 16.9* | 17.8 | 7.8 | 7.4 | 16.7*
CC(C)C(NS(=O)(=O)c1c(Cl)cccc1Cl)C(=O)OCC(=O)c1c[nH]c2ccccc12 (stereo not given) | 0.1 | 28.1* | 3.3 | 23.3* | 14.9* | 5.7 | 1.7 | 18.9 | 13.7*
COc1ccc(CN([C@H](CO)CC(C)C)S(=O)(=O)N(Cc2ccccc2)[C@H](CO)CC(C)C)cc1 | 0.4 | 43.2* | 22.1 | -3.2 | 23.2* | 12.7 | 4.3 | 62.6* | 35.1*
Cc1ccccc1S(=O)(=O)N(C)C[C@@H]1OCc2ccccc2-c2c(n(C)c3ccccc23)C(=O)N([C@H](C)CO)C[C@@H]1C | 0.7 | 27.3* | 23.2 | · | 9.7* | 5.6 | 2.5 | 31.7* | 16.0*
O=c1[nH]c(C2CCN(S(=O)(=O)c3ccc4c(c3)OCCO4)CC2)nc2c1nnn2Cc1ccccc1 | -0.4 | 4.5 | -1.9 | -11.8 | 0.6 | · | · | · | ·
COc1ccc(NC(=O)CCC(=O)OCC(=O)c2ccc(Oc3ccc([N+](=O)[O-])cc3)cc2)cc1 | -0.7 | -0.7 | -4.2 | 2.2 | 0.6 | · | · | · | ·
COc1ccc(C2CC(c3ccc([N+](=O)[O-])cc3)=NN2C(=O)c2ccccc2)cc1OC (stereo not given) | 0.1 | 8.8 | 20.6 | 1.0 | 3.0 | · | · | · | ·
CC(C)Cn1c(-c2ccc(Br)cc2)c[nH]c1=S | 0.6 | 25.9* | 5.9 | 1.6 | 14.4* | 0.8 | 0.1 | 5.9 | 9.0*
CC(C)CC(C(=O)OCC(=O)Nc1cccc(Cl)c1)N1C(=O)C2CC=CCC2C1=O (stereo not given) | -0.4 | 34.6* | 18.6 | -2.4 | 17.0* | 2.8 | 0.2 | 26.5* | 10.9*
C[C@H](NC(=O)c1nc[nH]c1C(=O)N[C@@H](Cc1ccccc1)C(=O)OC(C)(C)C)c1ccccc1 | 0.4 | 37.1* | 17.4 | -14.0 | 17.8* | 10.2 | 2.6 | 54.9* | 27.9*
Cc1ccc(NC(=O)c2cc3c(s2)CCCC3)cc1S(=O)(=O)Nc1ccccc1Cl | -3.0 | 24.5* | 28.3 | 17.6* | 15.9* | 52.0* | 14.6* | 22.4* | 15.4*
COc1c2ccoc2c(OC[C@@H](OC(C)=O)C(C)(C)O)c2oc(=O)ccc12 | -1.2 | -69.2 | -6.1 | 1.3 | -20.7 | · | · | · | ·
COc1ccc(C(C(=O)NC2CCCCC2)N(C(=O)c2sc(C)nc2C)c2ccccc2C)cc1 (stereo not given) | 0.6 | 19.8* | 40.4 | -0.2 | 9.6* | 1.6 | -0.2 | 2.8 | 3.8
C[C@@H]1CN([C@H](C)CO)C(=O)c2c(c3ccccc3n2C)-c2ccccc2CO[C@@H]1CN(C)C(=O)Nc1ccc2c(c1)OCO2 | 0.5 | 21.5* | 3.0 | · | 13.8* | 3.7 | 1.1 | 19.9* | 9.5*
